From PubChem BioAssay
Measured potencies and affinities stand elsewhere. Calls of active or inactive are those of the source. No cut-off is given here; in the data, nearly all actives have IC50 up to about 0.91 µM.

Each compound was assayed against Calcium-dependent protein kinase 4 (Plasmodium falciparum (isolate 3D7)) (UniProt Q8IBS5) (assay: PfCDPK4 kinase inhibitors, biochemical, TCAMS library (AID 1159588)). Settings: recombinant PfCDPK4, Kinase-Glo ATP depletion luminescence.
Chain of Calcium-dependent protein kinase 4 (Plasmodium falciparum (isolate 3D7)) (Q8IBS5 whole entry, looked up): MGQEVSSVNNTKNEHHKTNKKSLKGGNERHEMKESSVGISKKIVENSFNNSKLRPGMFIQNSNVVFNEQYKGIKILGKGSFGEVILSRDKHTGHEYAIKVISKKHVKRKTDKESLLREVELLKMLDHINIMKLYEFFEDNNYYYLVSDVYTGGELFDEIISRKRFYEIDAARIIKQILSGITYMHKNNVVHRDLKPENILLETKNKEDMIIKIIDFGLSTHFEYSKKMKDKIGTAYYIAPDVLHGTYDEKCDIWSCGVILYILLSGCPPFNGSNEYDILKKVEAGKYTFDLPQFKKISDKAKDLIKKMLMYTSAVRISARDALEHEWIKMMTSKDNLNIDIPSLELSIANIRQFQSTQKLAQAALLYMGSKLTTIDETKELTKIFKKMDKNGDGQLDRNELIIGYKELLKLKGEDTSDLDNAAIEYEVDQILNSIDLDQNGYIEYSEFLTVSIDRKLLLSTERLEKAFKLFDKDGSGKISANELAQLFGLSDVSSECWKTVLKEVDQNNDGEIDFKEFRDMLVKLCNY

SMILES | outcome
CCCCC/C=C/C(=O)NC1CCC(CN2CCC(c3c[nH]c4ccccc34)CC2)CC1 (stereo not given) | inactive
COc1ccc(O)c(CN2CCN(c3cc(C)ccc3C)CC2)c1 | inactive
CC[C@H]1CN2CC[C@H]1C[C@@H]2[C@@H](O)c1cc(Cl)nc2ccc(OC)cc12 | inactive
CC(Cc1ccc(Sc2ccccc2)cc1)NCC(O)c1cccc(C(F)(F)F)c1 (stereo not given) | inactive
CC(C)CCNC(=O)c1cc(C(=O)c2cc(F)ccc2O)cn(CCC(C)C)c1=O | inactive
O=C(/C=C/c1ccc(Cl)c(Cl)c1)N1CCC(CN2CCC(c3c[nH]c4ccc(O)cc34)CC2)CC1 | inactive
Oc1ccc2[nH]cc(C3=CCN(CCc4ccccc4)CC3)c2c1 | inactive
C/C=C1\CN2CC[C@H]1C[C@H]2[C@H](O)c1ccnc2ccc(O)cc12 | inactive
CC[C@H]1CN2CC[C@@H]1C[C@H]2[C@H](O)c1cc(N2CCC(N3CCCCC3)CC2)nc2ccc(OC)cc12 | inactive
S=C(NCC1CCCCC1)NC1CCC(CN2CCC(c3c[nH]c4ccccc34)CC2)CC1 (stereo not given) | inactive
COc1cc(C=CC(=O)N2CCC(CN3CCC(c4c[nH]c5ccccc45)CC3)CC2)ccc1O | inactive
CCOc1ccc2nccc([C@@H](O)[C@@H]3C[C@@H]4CCN3C[C@@H]4CC)c2c1 | inactive
CC1(CCCCN2CC=C(c3c[nH]c4ccccc34)CC2)C(=O)Nc2ccccc21 (stereo not given) | inactive
CN1CC=C(c2c[nH]c3ccc(OC(=O)c4ccccc4)cc23)C1 | inactive
Cc1[nH]c2c(C)cc(NS(C)(=O)=O)cc2c1C1CCN(CC2CCN(C(=O)/C=C/c3ccc(Cl)c(Cl)c3)CC2)CC1 | inactive
COC(=O)c1ccc(CC(C)NCC(O)c2cccc(Cl)c2Cl)cc1 (stereo not given) | inactive
Oc1ccc(CN2CCN(CCOC(c3ccc(F)cc3)c3ccc(F)cc3)CC2)cc1Cl | inactive
COC(=O)c1ccc(CC(C)NCC(O)c2ccc(F)c(Cl)c2)cc1 (stereo not given) | inactive
O=C(C=Cc1ccccc1Br)NC1CCC(CN2CCC(c3c[nH]c4ccccc34)CC2)CC1 (stereo not given) | inactive
CC[C@H]1CN2CC[C@H]1C[C@H]2[C@H](O)c1cc(Cl)nc2ccc(OC)cc12 | inactive

SMILES | outcome
CC(=O)C1(c2ccccc2)CCN(CCC2(c3ccc(Cl)c(Cl)c3)CN(C(=O)Nc3cccc(C(F)(F)F)c3)CCO2)CC1 (stereo not given) | inactive
Cc1[nH]c2ccccc2c1C1=CCN(CCCCC23CCCc4cccc(c42)NC3=O)CC1 (stereo not given) | inactive
Oc1ccc2[nH]cc(C3=CCN(Cc4ccccc4)CC3)c2c1 | inactive
CN1CC=C(c2c[nH]c3ccc(Sc4ccccc4)cc23)CC1 | inactive
OC(CNC1CCCCCC1)c1ccc(Cl)c(Cl)c1 (stereo not given) | inactive
CC[C@H]1CN2CC[C@H]1C[C@H]2[C@H](O)c1cc(-c2cccc(F)c2)nc2ccc(OC)cc12 | inactive
COC(=O)c1ccc(CC(C)NCC(O)c2cccc(C(F)(F)F)c2)c(Cl)c1 (stereo not given) | inactive
Cc1ccc(CC(C)NCC(O)c2cccc(Br)c2)cc1 (stereo not given) | inactive
COc1ccc2[nH]cc(C3C[C@H]4CC[C@@H](C3)N4CCC3CCN(C(=O)/C=C/c4ccc(Cl)c(Cl)c4)CC3)c2c1 (stereo not given in full) | inactive
CCOC(C(=O)OCC1CCCN1C(C)C)(c1ccccc1)c1ccccc1 (stereo not given) | inactive
CN(C)c1cccc(NC(=O)NC2N=C(c3ccccc3)c3ccccc3N(CC(=O)N(C)c3ccccc3)C2=O)c1 (stereo not given) | inactive
CC(=O)Nc1ccc2[nH]cc(C3CCN(CC4CCC(NC(=O)/C=C/c5ccc(Cl)c(Cl)c5)CC4)CC3)c2c1 (stereo not given) | inactive
O=C(Cc1cc(=O)oc2cc(O)ccc12)NC1CCC(CN2CCC(c3c[nH]c4ccccc34)CC2)CC1 (stereo not given) | inactive
COc1ccc(CN2CCN(CCOC(c3ccccc3)c3ccccc3)CC2)c(O)c1 | inactive
O=C(/C=C/c1c(Cl)cccc1Cl)NC1CCC(CN2[C@@H]3CC[C@H]2CC(c2c[nH]c4ccccc24)C3)CC1 (stereo not given in full) | inactive
N#Cc1ccc(N(CC(=O)NCCc2ccccc2)CC2CC2)c2ccccc12 | inactive
CC(Cc1ccc(-c2nc3ccccc3[nH]2)cc1)NCC(O)c1cccc(C(F)(F)F)c1 (stereo not given) | inactive
O=C(/C=C/C=C/c1ccccc1)NC1CCC(CN2CCC(c3c[nH]c4ccccc34)CC2)CC1 (stereo not given) | inactive
CN(c1cc(NC(=O)c2ccc(F)cc2)ccn1)C1CCN(Cc2ccc(C#N)cc2)CC1 | inactive
COc1cc(NCCCNC(=O)c2cn(Cc3ccccc3)c3ccccc23)nc2ccccc12 | inactive
